# From PubChem BioAssay
# RPL19A TOR yeast – alters RPL19A-GFP fluorescence in TOR pathway yeast screen. 330,000 compounds, 0.3% hits. S. cerevisiae RPL19A-GFP strain, flow cytometry, 3 h; hits give low values. percent response vs DMSO, % at 10 µM. AID 2025;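 active = percent response vs DMSO below 50%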;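 also: median channel GFP fluorescence of the barcoded RPL19A-GFP strain; ratio of sample median GFP to plate DMSO average so 100% = DMSO; lower means less RPL19A-GFP as with rapamycin TOR inhibition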
# CIT2-GFP yeast – modulators of TOR pathway CIT2-GFP in S. cerevisiae; S. cerevisiae CIT2-GFP strain, flow cytometry, 3 h; 100 means same as DMSO wells; GFP response vs DMSO, % at 10 µM; 320,000 compounds, 0.065% hits;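 active = GFP response relative to DMSO above a set limit, near the screen mean plus 3 SD, cut at about 150% in these data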;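 also: ratio of well median GFP fluorescence to mean of DMSO wells on the plate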
# MEP2-GFP yeast – yeast TOR pathway MEP2-GFP modulation; AID 2016; S. cerevisiae MEP2-GFP strain, flow cytometry GFP, 3 h; 100% = DMSO control level; 330,000 compounds, 0.51% hits; GFP response vs DMSO, % at 10 µM;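 active = GFP response versus DMSO above a set limit, roughly screen mean plus 3 SD, cut at about 180% in these data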;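 also: median GFP fluorescence of the barcode-gated MEP2-GFP cells per well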
# LAP4 TOR yeast – alters LAP4-GFP fluorescence in TOR pathway yeast screen; S. cerevisiae LAP4-GFP multiplex, flow cytometry GFP, 3 h; median GFP as percent of DMSO wells; 320,000 compounds, 0.34% hits; AID 2023; GFP response vs DMSO, % at 10 µM;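 active = GFP response vs DMSO above a set limit, about the screen mean plus 3 SD, cut at about 150% in these data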
# AGP1-GFP MLPCN – yeast TOR pathway AGP1-GFP modulation; S. cerevisiae AGP1-GFP multiplex flow cytometry, 3 h; GFP as percent of DMSO wells; GFP response vs DMSO, % at 10 µM; 320,000 compounds, 0.02% hits; AID 2066;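 active = GFP response relative to DMSO above a set limit, near screen average plus 3 SD, cut at about 150% in these data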;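 also: median GFP channel fluorescence of the gated AGP1 strain per well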
# LAP4 cherry2 – second confirmation of modulators of TOR reporter LAP4-GFP in yeast | shares compounds with LAP4 TOR yeast | S. cerevisiae LAP4-GFP strain, flow cytometry GFP, 3 h | GFP response vs DMSO, % at 10 µM | 590 compounds, 20% hits;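 active = GFP signal as percent of the solvent control above about 150%, meaning raised reporter expression, limit read from the data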;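 also: ratio of well median GFP fluorescence to plate DMSO mean so 100% = DMSO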
# MEP2-GFP pick2 – second confirmation of modulators of TOR reporter MEP2-GFP in yeast; S. cerevisiae MEP2-GFP strain, flow cytometry GFP, 3 h; shares compounds with LAP4 TOR yeast; 590 compounds, 10% hits; GFP response vs DMSO, % at 10 µM;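 active = GFP signal above 150% of the solvent control wells, that is a rise of more than half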;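 also: median channel GFP fluorescence of all gated yeast cells per well; ratio of median GFP to plate DMSO average so 100% = DMSO level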
# RPL19A GFP CP2 – reconfirmed modulator of RPL19A-GFP TOR reporter in yeast; 590 compounds, 3% hits; AID 2623; GFP response vs DMSO, % at 10 µM; shares compounds with LAP4 TOR yeast; S. cerevisiae RPL19A-GFP strain, flow cytometry GFP, 3 h; hits give low values; 100% means same as DMSO wells;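 active = under 65% GFP response relative to DMSO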;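 also: median GFP channel fluorescence per well over the all cells gate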
# CIT2-GFP pick2 – second confirmation of modulators of TOR reporter CIT2-GFP in yeast; S. cerevisiae CIT2-GFP strain, flow cytometry GFP, 3 h; DMSO control wells read 100%; GFP response vs DMSO, % at 10 µM; shares compounds with LAP4 TOR yeast; 590 compounds, 8% hits; AID 2624;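 active = GFP response vs DMSO above about 150%, limit read from the data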;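 also: median green fluorescence per well over all gated yeast cells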
# AGP1 GFP CP2 – reconfirmed modulator of AGP1-GFP TOR reporter in yeast | shares compounds with LAP4 TOR yeast | S. cerevisiae AGP1-GFP strain, flow cytometry GFP, 3 h | percent response vs DMSO, % at 10 µM | 590 tested, under 10 active;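 active = over 150 percent of DMSO response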;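 also: median GFP channel fluorescence over all cells without mother daughter split; sample median GFP divided by mean DMSO control so 100% equals DMSO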
# s288c autofluor – yeast s288c autofluorescence artifact, counter-screen | shares compounds with LAP4 TOR yeast | S. cerevisiae s288c, 520 nm autofluorescence, flow cytometry, 3 h; hits give high values; zero means same as solvent-only cells | fluorescence change (kMESF span) at 33 µM | 610 tested, under 10 active | AID 2757;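 active = fluorescence span over the dose series, or activity score, above about 33, limit read from the data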
# Yeast autofl DR – yeast s288c autofluorescence artifact in dose response | 110 tested, under 10 active | S. cerevisiae s288c parental, compound autofluorescence, flow cytometry, 3 h | AID 488829 | shares compounds with LAP4 TOR yeast | fluorescence change (span) at 33 µM;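 active = fluorescence change span, or the activity score built from it, above 25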
# TORC1 bypass gr – wildtype yeast growth loss with TORC1 bypass cells unaffected | S. cerevisiae BY4741 spot growth rating, 48-72 h; hits give low values | growth rating (0-3) at 30 µM | 120 tested, under 10 active | shares compounds with LAP4 TOR yeast;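 active = growth rating at most 1 for wild type yeast while the TORC1 bypass strain still grows fully, rated 3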
# Numbers without * were called inactive; x = no result given; + = active, no number; [ ] = another dose, or the depositor's remark. The list is not random: actives were taken first. Their share in the collection is about 0.92%.
SMILES,RPL19A TOR yeast,CIT2-GFP yeast,MEP2-GFP yeast,LAP4 TOR yeast,AGP1-GFP MLPCN,others
O=C(Nc1ccccc1Cl)C(Cl)C(=O)c1ccccc1 (stereo not given),x,x,x,x,x,LAP4 cherry2=110;MEP2-GFP pick2=98;RPL19A GFP CP2=104;CIT2-GFP pick2=111;AGP1 GFP CP2=99
COc1ccc([C@H]2CC(=O)C=C(c3ccc4ncccc4c3)C2)cc1,95,84,91,123,71,
O=C1c2ccccc2C(=O)N1OS(=O)(=O)c1ccc(F)cc1,99,101,102,157*,93,s288c autofluor=1.6
COc1ccc(NC(=O)c2ccco2)c([N+](=O)[O-])c1,103,93,94,86,92,
O=C(COC(=O)/C=C/c1cccc(F)c1)NC1CCCC1,93,85,94,103,92,
O/C=c1\ccc2cccc3nc(C(F)(F)F)nc1c23,115,242*,233*,173*,104,s288c autofluor=8.4
COc1cccc(OC)c1C(=O)NC(=S)NNC(=O)[C@H]1C[C@@H]1c1ccccc1,98,90,92,87,85,
Cc1cc2oc(=O)cc(CN3CCCCC3C)c2cc1C(C)C (stereo not given),97,97,98,92,96,
CCCC(=O)c1cc2c(cc1NC(=O)CC)OCCO2,108,103,107,103,103,
Cc1ccc(/C=C/C(=O)N2CCc3ccccc32)o1,101,92,100,168*[may fluoresce green],88,LAP4 cherry2=105;MEP2-GFP pick2=105;RPL19A GFP CP2=104;CIT2-GFP pick2=102;AGP1 GFP CP2=96
CCC(=O)NC(c1ccccc1OC)c1ccc2cccnc2c1O (stereo not given),100,98,102,95,116,
CCCCc1ccc(/C=C2/C(=O)ON=C2c2ccccc2)s1,100,97,108,104,99,LAP4 cherry2=104;MEP2-GFP pick2=108;RPL19A GFP CP2=98;CIT2-GFP pick2=102;AGP1 GFP CP2=104;s288c autofluor=0
O=C(O)Cn1c(=O)c2c(c3ccccc31)CCC2,95,113,881*,100,95,LAP4 cherry2=98;MEP2-GFP pick2=101;RPL19A GFP CP2=101;CIT2-GFP pick2=107;AGP1 GFP CP2=99
CNc1nc(N)c([N+](=O)[O-])c(Nc2ccccc2)n1,x,x,x,x,x,Yeast autofl DR=0.63;TORC1 bypass gr=3
CNc1nc(N)cc(Nc2cccc(Cl)c2)n1,x,x,x,x,x,TORC1 bypass gr=3
Cc1nc2ccc(NC(=O)c3oc4ccc(F)cc4c3C)cc2s1,261,+,+,884*,266*,LAP4 cherry2=96;MEP2-GFP pick2=105;RPL19A GFP CP2=100;CIT2-GFP pick2=90;AGP1 GFP CP2=94;s288c autofluor=0
COc1cccc(-c2ncc3ccccc3c2COC(=O)c2cccc(Br)c2)c1,95,81,103,159*,101,LAP4 cherry2=132;MEP2-GFP pick2=98;RPL19A GFP CP2=91;CIT2-GFP pick2=105;AGP1 GFP CP2=96
O=C(/C=C/c1cccs1)N1CCCC1,97,94,98,94,100,
O=C(OCC(=O)N1CCN(C(=O)c2ccco2)CC1)c1cc(-c2ccccc2)nc2ccccc12,70,120,203*,163*,137,LAP4 cherry2=144;MEP2-GFP pick2=215*;RPL19A GFP CP2=77;CIT2-GFP pick2=129;AGP1 GFP CP2=128;s288c autofluor=0.1
N=C1/C(=C\c2coc3ccccc3c2=O)C(=O)N=C2SC(c3ccncc3)=NN12,64,95,100,120,66,LAP4 cherry2=139;MEP2-GFP pick2=108;RPL19A GFP CP2=83;CIT2-GFP pick2=163*;AGP1 GFP CP2=82;s288c autofluor=18
COc1ccc(-c2cn(Cc3ccc(C(=O)c4ccccc4)cc3)nn2)cc1,87,105,114,164*,97,LAP4 cherry2=100;MEP2-GFP pick2=96;RPL19A GFP CP2=99;CIT2-GFP pick2=120;AGP1 GFP CP2=100
CCNc1c([N+](=O)[O-])c(=O)n(CC)c2ccccc12,96,100,92,99,97,
CCCn1c(C)cc(C(=O)CN2C(=O)c3ccccc3C2=O)c1C,61,93,135,100,96,LAP4 cherry2=96;MEP2-GFP pick2=103;RPL19A GFP CP2=100;CIT2-GFP pick2=99;AGP1 GFP CP2=99
CC(NC(=O)c1ccco1)C(=O)N1CCN(c2cccc(C(F)(F)F)c2)CC1 (stereo not given),100,102,102,101,91,
CC(=O)OC[C@]12CC[C@H]3[C@@](C)(CC[C@H]4C(C)(C)CCC[C@]34C)[C@@H]1C[C@H](C1=CC(=O)O[C@@H]1OC(C)=O)O2,95,105,104,155*,80,LAP4 cherry2=210*;MEP2-GFP pick2=173*;RPL19A GFP CP2=98;CIT2-GFP pick2=172*;AGP1 GFP CP2=100;s288c autofluor=4.4
SMILES,RPL19A TOR yeast,CIT2-GFP yeast,MEP2-GFP yeast,LAP4 TOR yeast,AGP1-GFP MLPCN,others
CC(C)(C)CN1CCC(Oc2cccc(C(=O)N3CCNC(=O)C3(C)C)c2)CC1,101,107,106,93,97,
CS(=O)(=O)Nc1cccc(C2=NN(S(C)(=O)=O)C(c3ccc4c(c3)OCO4)C2)c1 (stereo not given),97,102,104,91,94,
O=C(NC(=S)NNC(=O)c1ccc(Cl)cc1Cl)c1cccnc1,104,100,184*,110,96,s288c autofluor=0.91
Cc1ccc(NC(=O)c2cc(NC(=O)c3ccco3)ccc2N2CCOCC2)cc1,98,94,100,103,97,
Cc1ccc(NC(=O)[C@H](C)NC(=O)C2CCN(C(=O)[C@@H](NC(=O)OC(C)(C)C)C(C)C)CC2)cc1,103,100,113,100,95,
O=C(Nc1ccccc1N1CCN(C(=O)c2ccc(Cl)cc2)CC1)c1ccc([N+](=O)[O-])o1,95,82,103,115,97,
COc1ccc(Cn2c(=N)c(C(=O)NC3CCCCC3)cc3c(=O)n4ccccc4nc32)cc1,94,86,98,92,78,
O=[N+]([O-])c1ccc(S(=O)(=O)c2cccc(C(F)(F)F)c2)nc1,70,x,102,x,x,s288c autofluor=0.81;Yeast autofl DR=0.73;TORC1 bypass gr=3
COc1ccc(C(=O)CCS(=O)(=O)c2ccc(C)cc2)cc1,98,116,98,114,106,
FC(F)(F)c1ccccc1-n1ccnc1,89,72,99,108,75,
